The text below walks through data of ChEMBL document CHEMBL3988442, “University of Dundee, Small-Polar-MMV Screening Library” (2021).

The experiment deals with Trypanosoma brucei. Put plainly: Trypanosoma brucei 72 hour study. Type of experiment: functional, organism-based. Details: scale not given: in the data most compounds retested in dose-response had high values.

Among all 66,000 compounds or so, about 960 (1.5%) showed an effect of 50% or more. The entries come from a sample that favours strong results as a whole.

With `c1csc(CCNc2nc(-c3ccncc3)nc3c2CCNCC3)c1`, under “30.3 µM, […]”, the “Percent Effect” value was 104%.

For `COCCNc1nc2c(c(NCCc3cccs3)n1)CCNCC2`, the “Percent Effect” value (30 µM, 30.03 µM) is listed as -24.48%.

For the compound `Cc1ccc(CCNc2nc(-c3ccncc3)nc3c2CCNCC3)o1`, for the setting “30.3 µM, […]”, the “Percent Effect” value is reported as -212%.

`O=C(C1CCC1)N1CCO[C@H]2[C@H](OCCCn3cccn3)CC[C@@H]21.O=C(O)C(F)(F)F`: for the setting “30.3 µM, […]”, the “Percent Effect” value is listed as -14.88%.

Take `CC(C)c1nnsc1CN1CCc2[nH]nc(-c3ccc(F)c(F)c3)c2C1`: for the setting “30.3 µM, […]”, the “Percent Effect” value amounted to 8.442%.

On to `CCc1nc(C)sc1CN1CCc2[nH]nc(-c3ccc(F)c(F)c3)c2C1`, for which, for the setting “30.3 µM, […]”, the “Percent Effect” value was 9.305%.

In the case of `CC(C)c1nnsc1CN1CCc2[nH]nc(-c3ccc(Cl)cc3)c2C1`, the “Percent Effect” value (30.3 µM, […]) is given as 100.2%.

With `Cn1nc(N2CCCC(C(=O)Nc3nc4ccccc4s3)C2)ccc1=O` (stereo unspecified), the “Percent Effect” value (30 µM, 30.03 µM) is given as -10.15%.

Take `Cc1nc(COC[C@@H]2CCC[C@@]23CN(C)CCO3)cs1.O=C(O)C(F)(F)F`: the “Percent Effect” value (30 µM, 30.03 µM) came out at 42.28%.

Turning to `CCc1nnsc1C(=O)NC1CCN(CCOc2ccc(Br)cc2)CC1`, the “Percent Effect” value (30.3 µM, […]) was determined as 50.82%.

`Cc1nc(C(=O)NC2CCN(CCOc3ccc(Br)cc3)CC2)cs1`: the “Percent Effect” value (30.3 µM, […]) worked out at 34.31%.

In the case of `Cc1ncc(C(=O)NC2CCN(CCOc3ccc(Br)cc3)CC2)s1`, where the note is “30.3 µM, […]”, the “Percent Effect” value is on record as 9.7%.

Turning to `CN(C)CC1CN(C(=O)Cc2ccccc2)Cc2nccn2C1.O=C(O)C(F)(F)F` (stereo unspecified), the “Percent Effect” value (30 µM, 30.03 µM) is given as -30.18%.

For `CC(=O)N1CCC2(CCN(C(=O)c3ccc(Cl)c(C(F)(F)F)c3)C2)C1` (stereo unspecified), under “30 µM, 30.03 µM”, the “Percent Effect” value came to 28.83%.

Take `NC(=O)C1CCCN1Cc1cccc(NC(=O)c2ccsc2)c1` (stereo unspecified): for the setting “30 µM, 30.03 µM”, the “Percent Effect” value is 12.83%.

Consider `NC(=O)C1CCCN1Cc1cccc(NC(=O)c2cc(Cl)cc(Cl)c2)c1` (stereo unspecified), for which the “Percent Effect” value (30 µM, 30.03 µM) is given as 26.87%.

For the compound `NC(=O)C1CCN(Cc2cccc(NC(=O)c3ccsc3)c2)CC1`, where the note is “30 µM, 30.03 µM”, the “Percent Effect” value came to 50.19%.

`O=C(c1cc(C2CCCCN2CCO)n[nH]1)N1CCOCC1.O=CO` (stereo unspecified): the “Percent Effect” value (30.3 µM, […]) was -18.9%.

With `CC(C)c1cc(C(=O)N2CCc3nc(C4CCCN4)ncc3C2)cs1.Cl` (stereo unspecified), the “Percent Effect” value (30.3 µM, […]) is on record as -27.95%.

For `CCN(CC)Cc1ccc(C(=O)N2CCCC2c2cnn(C)c2)o1` (stereo unspecified), the “Percent Effect” value (10 µM) is 2.271%.

Turning to `CNC(=O)CN(C)Cc1ccc(F)cc1Cl`, for the setting “30 µM, 30.03 µM”, the “Percent Effect” value is -10.17%.

Turning to `CCOc1cccc(CNc2ccccc2Cl)c1O`, where the note is “30 µM, 30.03 µM”, the “Percent Effect” value is -19.48%.

`CCOc1ccccc1NC(=O)CN(C)Cc1ccccc1Cl`: the “Percent Effect” value (30 µM, 30.03 µM) is on record as 104.4%.

In the case of `CCOC(=O)c1ccccc1NC(=O)CN(C)Cc1ccccc1Cl.O=C(O)C(=O)O`, the “Percent Effect” value (30 µM, 30.03 µM) came to 103.8%.

With `CN(CC(=O)Nc1ccccc1C(=O)NC1CC1)Cc1ccccc1Cl`, under “30 µM, 30.03 µM”, the “Percent Effect” value is given as -3.79%.

For the compound `CCOc1ccccc1NC(=O)NCc1ccoc1`, the “Percent Effect” value (30 µM, 30.03 µM) was -38.02%.

Turning to `O=C(NCCc1cccs1)[C@H]1CO[C@H]2CCN(CC3CC3)C[C@H]2C1.O=C(O)C(F)(F)F`, the “Percent Effect” value (30.3 µM, […]) was -52.96%.

Turning to `CN(CC(=O)c1ccc2[nH]c(=O)[nH]c2c1)Cc1ccc2c(c1)OCO2`, the “Percent Effect” value (30.3 µM, […]) is recorded as 2.207%.

On to `CCOCC(O)CN1CCN(C(=O)c2ccc(N(C)C)nn2)CC1` (stereo unspecified), for which the “Percent Effect” value is, setting by setting: (30.3 µM, […]) -26.53%; (10 mM, 10 mM as filed; unlikely as a test dose) -123.6%.

In the case of `Cc1noc(NC(=O)CCNC(=O)c2ccc(Br)cc2)n1`, the “Percent Effect” value (30.3 µM, […]) is given as -27.06%.

`Cc1noc(NC(=O)c2ccc(C)c(F)c2)n1`: the “Percent Effect” value (30 µM, 30.03 µM) amounted to 65.47%.

`Cc1noc(NC(=O)c2ccc(F)cc2)n1`: the “Percent Effect” value (30.3 µM, […]) was 23.19%.

Turning to `COc1cc(C(=O)Nc2nc(C)no2)ccc1C`, the “Percent Effect” value (30 µM, 30.03 µM) is reported as 38.15%.

With `Cc1noc(NC(=O)c2ccccc2)n1`, the “Percent Effect” value (30.3 µM, […]) turned out to be 22.26%.

As for `COc1cc(C(=O)Nc2nc(C)no2)ccc1OC(F)F`, the “Percent Effect” value (10 µM) is -60.85%.

`COc1cc(C(=O)Nc2nc(C)no2)cc(OC)c1Br`: where the note is “10 µM”, the “Percent Effect” value is -27.84%.

As to `Cc1noc(NC(=O)c2ccc(Br)cc2)n1`, for the setting “30 µM, 30.03 µM”, the “Percent Effect” value is given as 95.54%.

For `Cc1ccc(C(=O)Nc2nc(C)no2)cc1`, the “Percent Effect” value (30.3 µM, […]) was found to be 24.35%.

Consider `Cc1noc(NC(=O)c2cccc(Br)c2)n1`, for which the “Percent Effect” value (30.3 µM, […]) stood at 69.68%.

With `Cc1noc(NC(=O)c2ccc(OC(F)(F)F)cc2)n1`, the “Percent Effect” value (30 µM, 30.03 µM) is given as 107.1%.

Consider `Cc1noc(NC(=O)c2ccc(C#N)cc2)n1`, for which the “Percent Effect” value (30.3 µM, […]) is given as -1.812%.

For `CN1CCc2c(C#N)c(NCCCN3CCOCC3)n3cnnc3c2C1.Cl.Cl`, under “30 µM, 30.03 µM”, the “Percent Effect” value worked out at 29.08%.

In the case of `CCOc1ccccc1CN1CCc2nc3ccsc3c(=O)n2CC1.Cl`, the “Percent Effect” value (30.3 µM, […]) is recorded as -5.491%.

Regarding `CCOC1COC2(CCN(Cc3ccc(C)c(C)c3)CC2)C1.O=C(O)C(F)(F)F` (stereo unspecified), the “Percent Effect” value (30.3 µM, […]) is on record as 17.79%.

Turning to `COc1ccc(NS(=O)(=O)c2cnc(NC(C)=O)s2)cc1`, the “Percent Effect” value (30.3 µM, […]) was -9.359%.

As to `CN(Cc1cccnc1)[C@@H]1CN(Cc2cnn(C)c2)[C@@H]2CCCO[C@H]12.O=C(O)C(F)(F)F.O=C(O)C(F)(F)F.O=C(O)C(F)(F)F.O=C(O)C(F)(F)F`, the “Percent Effect” value (30.3 µM, […]) is given as -6.057%.

Regarding `N#Cc1ccc(CNC(=O)C2=NN(c3ccccc3)C(=O)CN2)cc1`, under “30 µM, 30.03 µM”, the “Percent Effect” value was -22.79%.

As to `O=C(Nc1cccnc1)C1=NN(c2ccccc2)C(=O)CN1`, under “10 µM”, the “Percent Effect” value was -65.06%.

Consider `O=C(NCc1cccnc1)C1=NN(c2ccccc2)C(=O)CN1`, for which the “Percent Effect” value (30 µM, 30.03 µM) was 71.31%.

In the case of `CC(C)(C)CN1CCN(CC2CC2)C(CCO)C1` (stereo unspecified), the “Percent Effect” value (30 µM, 30.03 µM) is -40.11%.

For the compound `O=C(Nc1ccccn1)C1(n2cnnn2)CCCCC1`, the “Percent Effect” value (30 µM, 30.03 µM) is listed as -28.83%.

On to `O=C(O)C(F)(F)F.O=C1N(Cc2ccncc2)CCC12CCCN(c1ncc(F)cn1)C2` (stereo unspecified), for which, under “30.3 µM, […]”, the “Percent Effect” value is recorded as -38.62%.

On to `O=C(Nc1ccccc1)c1ccc2c(c1)C1(CCCCC1)CN2.O=C(O)C(F)(F)F`, for which the “Percent Effect” value (30.3 µM, […]) came out at 97.07%.

Take `CC(C)CCN(CCC(C)C)Cc1nc2c(cnn2C)c(=O)[nH]1`: under “30.3 µM, […]”, the “Percent Effect” value was found to be 99.67%.

`CC(C)(C)c1cnc(CN2CCC(CN3CCOCC3)CC2)o1`: the “Percent Effect” value (30.3 µM, […]) was determined as 1.879%.

As for `COCCN1CCC2(CC1)CCN(Cc1ccccn1)CC2.O=C(O)C(F)(F)F.O=C(O)C(F)(F)F`, for the setting “30.3 µM, […]”, the “Percent Effect” value was -12.12%.

On to `CC1N(c2cnn(C)c2)C(=O)COC12CCN(c1ncccn1)CC2.O=C(O)C(F)(F)F` (stereo unspecified), for which the “Percent Effect” value (30.3 µM, […]) stood at -2.456%.

With `COc1ccc(CN(Cc2c[nH]cn2)CC2CCCO2)c(OC)c1.O=C(O)CC(O)(CC(=O)O)C(=O)O` (stereo unspecified), under “30.3 µM, […]”, the “Percent Effect” value is on record as 4.059%.

For `Cc1nn(C)c2ncnc(N3CCCC(C)(O)C3)c12` (stereo unspecified), the “Percent Effect” value (30 µM, 30.03 µM) amounted to 2.016%.

Consider `Cl.Cl.c1cnc(NCc2cncc3c2CCN(Cc2cccs2)C3)nc1`, for which, for the setting “30 µM, 30.03 µM”, the “Percent Effect” value was -8.466%.
